Screening data: PubChem BioAssay, National Center for Advancing Translational Sciences (NCATS)
Tau fluor cs = counter-screen for tau fibril formation inhibitors; tau K18 P301L Alexa594 fluorescence, heparin fibrillization; Potency, µM (top dose mostly 57.7 µM); 0.93% of 280,000 active; AID 1463; also: nearly all actives have a fitted effect of over 55% in size
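Human K18 P301L tau (15 uM unlabeled plus 0.24 uM Alexa 594-labeled, final) in 100 mM sodium acetate pH 7 was mixed with compound and 20 uM heparin and incubated 6 hr at 37 C.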
USP1-UAF1 inh = USP1/UAF1 (human) deubiquitinase inhibition | O94782 | recombinant USP1/UAF1, Ub-Rhodamine cleavage fluorescence | Potency, µM (series often up to 57.1 µM), actives largely listed as inhibitors | 0.23% of 390,000 active; also: nearly all actives have a fitted effect of over 60% in size
Target sequence (O94782 whole entry, looked up): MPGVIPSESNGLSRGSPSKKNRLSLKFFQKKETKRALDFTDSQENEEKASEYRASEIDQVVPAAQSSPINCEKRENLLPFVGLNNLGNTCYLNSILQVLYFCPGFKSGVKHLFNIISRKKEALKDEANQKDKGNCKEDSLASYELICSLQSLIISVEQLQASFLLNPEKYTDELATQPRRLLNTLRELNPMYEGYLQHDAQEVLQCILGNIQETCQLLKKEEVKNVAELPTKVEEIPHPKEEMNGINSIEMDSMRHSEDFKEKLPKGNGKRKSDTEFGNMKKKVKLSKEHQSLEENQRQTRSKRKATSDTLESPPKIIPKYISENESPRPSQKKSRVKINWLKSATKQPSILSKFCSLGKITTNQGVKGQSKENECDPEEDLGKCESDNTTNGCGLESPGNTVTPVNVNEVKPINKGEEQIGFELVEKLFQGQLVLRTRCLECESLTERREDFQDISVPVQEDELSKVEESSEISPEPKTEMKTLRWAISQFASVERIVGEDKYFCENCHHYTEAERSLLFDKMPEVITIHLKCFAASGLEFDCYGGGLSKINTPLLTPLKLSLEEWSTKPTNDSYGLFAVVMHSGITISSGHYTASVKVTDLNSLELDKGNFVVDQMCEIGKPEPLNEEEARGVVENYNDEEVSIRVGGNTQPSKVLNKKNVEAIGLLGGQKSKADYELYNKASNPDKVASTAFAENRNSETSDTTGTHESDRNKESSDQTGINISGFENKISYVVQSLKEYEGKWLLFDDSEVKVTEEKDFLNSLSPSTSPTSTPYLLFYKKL
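1 nM enzyme complex + cpd, 15 min RT; start with Ub-Rho 150nM final; kinetic fluorescence ex 480/em 540, 6 reads q60 s. Buffer 50mM HEPES pH 7.8, 0.5mM EDTA, 0.1 mg/ml BSA, 1mM TCEP, 0.01% Tween-20.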
Tau fibril FP = tau fibrillization inhibition (FP). Potency, µM (doses to about 57.7 µM), actives largely listed as inhibitors. K18 P301L tau heparin fibrillization, Alexa594 FP, 6 h. 0.39% of 280,000 active. P10636; also: nearly all actives have a fitted effect of over 55% in size
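Read-out: fluorescence polarization of Alexa 594-labeled tau (0.24 uM), 555 nm excitation, 632 nm emission. Mixtures held 15 uM unlabeled K18 P301L, compound and 20 uM heparin, pH 7 acetate buffer, incubated 6 hr at 37 C.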
FBPA coupling cs = inhibits coupling enzyme system, counter-screen for aldolase hits; coupling enzyme system counterscreen, AmpLite Red fluorescence; activity change, negative = inhibition, % at 58.2 µM, hits read low; 0.67% of 290,000 active; in the data active = activity change below about -30%
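Final compound at 57.5 uM, incubated 10 min at RT with coupling enzyme reagent (glyceraldehyde-3-phosphate), then 20 min with substrate and AmpLite Red detection. Fluorescence read at 525/598 nm; tests interference with the coupling assay, not aldolase inhibition.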
Tau ThT inhib = blocks human tau fibril formation measured by thioflavin T | recombinant tau K18 P301L (four-repeat tau fragment), heparin-induced fibrillization, ThT fluorescence | Potency, µM (doses to about 57.4 µM), hits mostly inhibitors | 2.1% of 270,000 active | AID 1460; also: nearly all actives have a fitted effect of over 55% in size
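Aggregation was driven by heparin (20 uM final) acting on recombinant tau […] bearing P301L in 100 mM sodium acetate pH 7; fibrils were detected with Thioflavin T.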
Large screens that a line does not name were inactive; [ ] = another dose, or the depositor's remark. This is a sample that favours compounds with a hit; in the whole collection about 2.3% have one here. Unless noted, calls follow the shape of the dose curve; as a rule, active = well fitted curve in the direction sought with a large enough effect; inconclusive = small, poorly fitted or top-dose-only effect, or another doubt; inactive = no such curve, though single readings can be large; an effect the other way counts as inactive or inconclusive.

COc1ccc(C(=O)OC(C)C(=O)NC(C)CCc2ccccc2)c(OC)c1 (centres undefined)	none (no result: Tau fluor cs, Tau fibril FP, Tau ThT inhib)
OCCCNC(=S)Nc1ccc2nc(-c3ccccn3)c(-c3ccccn3)nc2c1	FBPA coupling cs -33.5
CCOC(=O)C(NC(=O)Nc1ccc(O)cc1)(c1ccccc1)C(F)(F)F (centres undefined)	Tau fibril FP inconclusive, FBPA coupling cs -39, Tau ThT inhib inconclusive
O=C(Nc1nnc(S(=O)(=O)N2CCCCCC2)s1)c1ccccc1	Tau fluor cs inconclusive, Tau ThT inhib 14.1µM
CCNc1ccc(Br)cc(C(=O)/C=C/c2c(Cl)cccc2Cl)c1=O	Tau fluor cs inconclusive, USP1-UAF1 inh inconclusive, Tau fibril FP inconclusive, Tau ThT inhib 12.6µM
CN(C)c1ccc(N/C=C/C(=O)c2ccc(F)cc2)cc1	Tau fluor cs inconclusive, Tau ThT inhib 2µM
COc1ccc(NC(=S)NNC(=S)Nc2cccc(C(F)(F)F)c2)cc1	Tau fluor cs 14µM[quencher], Tau ThT inhib inconclusive
COC(=O)c1c(C(=O)OC)c2ccccn2c1C(=O)c1ccccc1	none (no result: Tau fluor cs, Tau fibril FP, Tau ThT inhib)
Cc1cc(SCC(=O)c2ccc(O)c(O)c2)nc2ccccc12	Tau fluor cs 28.2µM[quencher], Tau ThT inhib inconclusive
CCc1ccc(Cc2cnc(NC(=O)c3ccc4c(c3)CC(c3ccccc3)OC4=O)s2)cc1 (centres undefined)	none (no result: FBPA coupling cs)
CCN(C(=O)CSc1nnc(C)c(=O)[nH]1)c1cccc2ccccc12	none (no result: Tau fluor cs, Tau fibril FP, FBPA coupling cs, Tau ThT inhib)
CCn1c(CN(C)c2ccccc2)nc2ccccc21	none (no result: Tau fluor cs, Tau fibril FP, Tau ThT inhib)
CCCOC(=O)c1c(NC(=O)c2nc3ncccn3n2)sc(C(=O)OCC)c1C	none (no result: FBPA coupling cs)
C/C(=N\Nc1ccc([N+](=O)[O-])cc1)c1cccc(N)c1	Tau fluor cs 16µM[quencher], Tau fibril FP inconclusive, Tau ThT inhib 3.5µM
COc1ccc(CNC(=O)C(C#N)c2nc3ccccc3nc2N2CCN(C)CC2)cc1 (centres undefined)	Tau ThT inhib 16µM
Cn1c(=O)[nH]c2nnc(-c3ccc(Cl)c(Cl)c3)nc2c1=O	USP1-UAF1 inh inconclusive, Tau ThT inhib 15.8µM
Cc1ccc(NC(=O)Cn2c(=O)n(-c3ccc(CC(=O)NCC4CCCO4)cc3)c(=O)c3ccccc32)cc1 (centres undefined)	none (no result: FBPA coupling cs)
O=C(CCS(=O)(=O)Cc1ccccc1)N1CCN(c2ccc([N+](=O)[O-])cc2)CC1	Tau ThT inhib inconclusive
O=[N+]([O-])c1cccc(S(=O)(=O)N2CCc3ccccc3C2)c1	none (no result: Tau fluor cs, Tau fibril FP, Tau ThT inhib)
COc1cc(OC)c(NC(=O)C(C)n2c(=O)cc(-c3ccccc3)c3c(C)nn(C)c32)cc1Cl (centres undefined)	Tau ThT inhib inconclusive (no result: FBPA coupling cs)
O=[N+]([O-])c1cccc(N2Cc3ccccc3C2)c1	Tau fluor cs inconclusive, Tau fibril FP inconclusive, Tau ThT inhib 16µM
CN(C)/C=C/c1oc2ccc(O)cc2c1[N+](=O)[O-]	Tau ThT inhib 11µM
CCOc1ccccc1NC(=O)Cn1c(=O)n(Cc2ccccc2)c(=O)c2c1c1cc(C)ccc1n2C	none (no result: FBPA coupling cs)
CCN(CC(=O)c1c(N)n(C)c(=O)n(C)c1=O)c1cccc2ccccc12	Tau fluor cs inconclusive, Tau fibril FP inconclusive, FBPA coupling cs -43.4
O=C(c1ccncc1)N1CCN(S(=O)(=O)c2ccccc2F)CC1	none (no result: Tau fluor cs, Tau fibril FP, FBPA coupling cs, Tau ThT inhib)
CCOC(=O)c1ccc(Nc2c(OCC)c(=O)c2=O)cc1	Tau fluor cs 18µM[quencher] (no result: Tau ThT inhib)
N#CC1=C(N)N(c2ccc(Br)cc2)C2=C(C(=O)CCC2)C1c1cccnc1 (centres undefined)	FBPA coupling cs -43.7
CCOC(=O)c1c(C)sc(-c2c(-c3cccc(Cl)c3)[nH]c3c2c(=O)n(C)c(=O)n3C)c1O	Tau fluor cs inconclusive, USP1-UAF1 inh 15.8µM (no result: FBPA coupling cs)
Cc1ccc(S(=O)(=O)NNC(=O)C(=O)NNS(=O)(=O)c2ccc(C)cc2)cc1	none
COc1ccc(Cl)cc1NS(=O)(=O)c1ccc2[nH]c3c(c2c1)CCCC3	Tau fluor cs 8.91µM[quencher] (no result: FBPA coupling cs)
O=C1NC(=S)S/C1=C\c1ccc(SCc2ccccc2)o1	Tau fluor cs inconclusive, Tau ThT inhib 10µM
CCOc1ccccc1Nc1ccnc2cc(Cl)ccc12	none
NS(=O)(=O)c1ccc(NC(=O)COC(=O)c2cn(-c3ccccc3)nc2-c2ccccc2)cc1	Tau fluor cs inconclusive, Tau fibril FP 11µM
C/C(=N/NC(=O)c1cc(O)c(O)c(O)c1)c1ccc([N+](=O)[O-])cc1	Tau fluor cs inconclusive, Tau ThT inhib 3.5µM
CC(C)CN(CCCNC(=O)CN1N=C(c2ccccc2)CCC1=O)CC(C)C	none (no result: FBPA coupling cs)
CCCCNc1nc2c(c(=O)n(Cc3ccc(Cl)c(Cl)c3)c(=O)n2C)n1C	Tau fluor cs 11.2µM[quencher], Tau fibril FP inconclusive, Tau ThT inhib inconclusive (no result: FBPA coupling cs)
COc1ccccc1N=Nc1c(C)[nH][nH]c1=O	none (no result: Tau fluor cs, Tau fibril FP, Tau ThT inhib)
O=C(CCCC(=O)N1CCN(c2ccc([N+](=O)[O-])cc2)CC1)c1ccccc1	Tau ThT inhib 2.2µM
O=C(Nc1ccc(S(=O)(=O)NCc2ccccc2)cc1)Nc1ccc2c(c1)OCO2	Tau fluor cs 4µM[quencher], Tau fibril FP inconclusive, Tau ThT inhib inconclusive
Cc1ccc(S(=O)(=O)N2CCc3cc(C(=O)Nc4ccc(C)c(C)c4)ccc32)cc1	Tau fibril FP inconclusive (no result: FBPA coupling cs)
C=C(C)C(=O)OCCOCC	none (no result: Tau fluor cs, USP1-UAF1 inh, Tau fibril FP, Tau ThT inhib)
CCN(C(=S)Nc1cc(S(=O)(=O)N2CCOCC2)ccc1Cl)c1cccc2ccccc12	Tau fibril FP inconclusive, FBPA coupling cs -93, Tau ThT inhib inconclusive
CCc1c(C)nc2c(C)cccc2c1SCCC#N	Tau ThT inhib inconclusive
CCc1ccc(N2CSC3=C(C#N)C(c4cccs4)CC(=O)N3C2)cc1 (centres undefined)	USP1-UAF1 inh inconclusive, Tau fibril FP inconclusive, Tau ThT inhib 13µM
